Inconclusive results are not listed. Calls of active or inactive are those of the source. Unless noted, calls come from the whole dose curve; as a rule, active = well fitted curve in either direction with a large enough effect (not every such curve was filed as active); inconclusive = small, poorly fitted or top-dose-only effect, or another doubt; inactive = flat fitted curve, though single readings scatter.
Tests used:
[1] = target: Lysosomal acid glucosylceramidase (Homo sapiens) (UniProt P04062); assay: Glucocerebrosidase-p2 (AID 348; in the data active = potency below about 10 µM; note: potency is the fitted concentration of half-maximal effect); conditions: purified GBA, blue fluorogenic substrate, 40 min
Lysosomal acid glucosylceramidase (Homo sapiens), sequence (P04062 whole entry, looked up): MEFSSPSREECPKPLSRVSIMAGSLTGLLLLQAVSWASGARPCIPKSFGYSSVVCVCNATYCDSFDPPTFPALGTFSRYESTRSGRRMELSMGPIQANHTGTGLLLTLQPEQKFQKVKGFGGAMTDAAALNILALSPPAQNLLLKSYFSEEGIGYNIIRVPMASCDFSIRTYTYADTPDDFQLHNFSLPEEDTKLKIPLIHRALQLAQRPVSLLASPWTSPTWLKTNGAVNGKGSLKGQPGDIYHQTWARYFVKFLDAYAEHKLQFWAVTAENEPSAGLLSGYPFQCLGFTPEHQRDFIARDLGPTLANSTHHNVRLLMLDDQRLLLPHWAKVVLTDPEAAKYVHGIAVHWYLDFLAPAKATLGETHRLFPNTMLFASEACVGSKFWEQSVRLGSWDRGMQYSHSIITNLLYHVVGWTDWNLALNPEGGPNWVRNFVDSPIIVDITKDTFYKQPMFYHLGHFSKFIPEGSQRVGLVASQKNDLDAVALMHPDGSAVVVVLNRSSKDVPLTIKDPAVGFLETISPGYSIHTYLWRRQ
Procedure, shortened: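 Compounds titrated from 0.6 nM upwards against 0.2 nM enzyme in pH 5.9 citric acid/KH2PO4, taurocholate, tween-20; blue fluorogenic substrate 80 uM, 40 min room temperature, stopped and read Ex 365/Em 440 for AC50.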

[2] = target: Cytochrome P450 1A2 (Homo sapiens) (UniProt P05177); assay: p450-cyp1a2 (AID 410; calls by dose curve; note: potency is the fitted concentration of half-maximal effect;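 for activity change, negative = inhibition: -100% = full effect of reference inhibitor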); conditions: recombinant CYP1A2, luciferin-ME demethylation, luminescence; series mostly up to 11.4 µM
Cytochrome P450 1A2 (Homo sapiens), sequence (P05177 whole entry, looked up): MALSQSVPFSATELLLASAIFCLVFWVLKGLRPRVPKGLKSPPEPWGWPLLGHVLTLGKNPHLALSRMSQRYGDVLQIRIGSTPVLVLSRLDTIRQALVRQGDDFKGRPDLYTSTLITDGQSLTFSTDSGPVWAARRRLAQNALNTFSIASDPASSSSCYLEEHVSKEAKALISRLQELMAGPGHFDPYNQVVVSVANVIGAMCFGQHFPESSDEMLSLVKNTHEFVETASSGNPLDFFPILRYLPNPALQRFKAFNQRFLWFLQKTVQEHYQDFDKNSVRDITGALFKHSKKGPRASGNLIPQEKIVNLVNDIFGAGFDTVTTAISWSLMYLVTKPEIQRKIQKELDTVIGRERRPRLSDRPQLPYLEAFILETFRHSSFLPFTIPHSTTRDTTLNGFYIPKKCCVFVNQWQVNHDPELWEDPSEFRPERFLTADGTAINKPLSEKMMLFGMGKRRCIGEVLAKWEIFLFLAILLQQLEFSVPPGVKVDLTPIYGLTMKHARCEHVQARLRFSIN
Procedure, shortened: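 20nM CYP1A2 with 100uM Luciferin-ME (at Km) in 100mM KPO4; compound preincubated 10 min, NADPH regeneration added, 60 min at room temperature. Luciferin quantified by luminescence after detection reagent; normalized to 57 uM furafylline.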

[3] = Stat Signaling Pathway (AID 446); conditions: ME-180 (cervical carcinoma) SIE beta-lactamase reporter, IL-6 stimulated, 5 h; at 7.69 µM (top of the series) unless noted;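 note: ME-180 cervical cancer cells given 40 pM IL-6 alongside compound; SIE-controlled beta-lactamase reporter measured as 460/530 nm FRET emission ratio; % is set by controls: 0 for no effect and ±100 for the full control effect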
Procedure, shortened: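 IL-6/STAT signaling read in ME-180 cells via an SIE beta-lactamase reporter. Stimulus was 40 pM IL-6 (its AC50) for 5 hrs, so both activation and inhibition register.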

[4] = target: Glucocorticoid receptor (Homo sapiens) (UniProt P04150); assay: GR-GFP Redistribution (AID 450;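 active = compounds whose dose series gives a full or clear partial fitted curve of increased nuclear translocation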; note: potency is the fitted concentration of half-maximal effect); conditions: U2OS GR-GFP nuclear translocation, laser cytometry, 2 h
Glucocorticoid receptor (Homo sapiens), sequence (P04150 whole entry, looked up, the tested form may be a part): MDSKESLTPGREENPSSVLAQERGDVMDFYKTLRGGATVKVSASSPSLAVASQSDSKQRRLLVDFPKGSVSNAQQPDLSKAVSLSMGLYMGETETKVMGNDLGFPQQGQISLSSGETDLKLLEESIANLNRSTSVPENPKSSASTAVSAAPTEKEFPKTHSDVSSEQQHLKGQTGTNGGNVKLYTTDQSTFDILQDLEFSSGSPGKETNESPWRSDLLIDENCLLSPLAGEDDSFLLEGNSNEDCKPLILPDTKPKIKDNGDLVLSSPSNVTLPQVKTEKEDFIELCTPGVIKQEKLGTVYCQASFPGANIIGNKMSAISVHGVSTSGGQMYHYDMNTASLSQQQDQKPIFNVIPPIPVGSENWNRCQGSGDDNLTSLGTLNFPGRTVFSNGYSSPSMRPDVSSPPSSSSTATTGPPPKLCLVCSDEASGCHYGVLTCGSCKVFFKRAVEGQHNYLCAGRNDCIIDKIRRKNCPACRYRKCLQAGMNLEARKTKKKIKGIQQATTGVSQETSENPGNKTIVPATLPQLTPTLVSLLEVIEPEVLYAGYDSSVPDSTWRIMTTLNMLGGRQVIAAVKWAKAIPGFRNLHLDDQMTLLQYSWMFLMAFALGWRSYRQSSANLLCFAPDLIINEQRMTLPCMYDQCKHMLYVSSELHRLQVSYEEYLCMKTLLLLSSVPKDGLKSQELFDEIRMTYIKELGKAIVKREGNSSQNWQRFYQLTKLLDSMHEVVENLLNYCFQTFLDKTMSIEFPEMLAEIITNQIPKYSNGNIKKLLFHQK

[5] = target: Glucocorticoid receptor (Homo sapiens) (UniProt P04150); assay: GR-EFC Redistribution (AID 451; calls by dose curve; note: potency is the fitted concentration of half-maximal effect); conditions: CHO-K1 GR-EFC translocation, beta-gal luminescence, 2 h
Procedure, shortened: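 CHO-K1 cells stably expressing nuclear-localized β-gal enzyme acceptor and GR fused C-terminally to the enzyme donor fragment; ligand-driven nuclear translocation restores β-gal by complementation. Compounds titrated up to 46 uM final, 2 h at 37 °C; luminescence read.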

[6] = target: 3',5'-cyclic-AMP phosphodiesterase 4B (Homo sapiens) (UniProt Q07343); assay: qHTS Assay for Inhibitors of PDE-IV (AID 607; active = well fitted activation curve with a large enough effect in the main read-out, with a control signal flat, not every such curve was filed as active; note: % of control where 0% means no effect); conditions: HEK293 ACTOne CNG channel cells, membrane potential fluorescence; series mostly up to 22.9 µM
3',5'-cyclic-AMP phosphodiesterase 4B (Homo sapiens), sequence (Q07343 whole entry, looked up): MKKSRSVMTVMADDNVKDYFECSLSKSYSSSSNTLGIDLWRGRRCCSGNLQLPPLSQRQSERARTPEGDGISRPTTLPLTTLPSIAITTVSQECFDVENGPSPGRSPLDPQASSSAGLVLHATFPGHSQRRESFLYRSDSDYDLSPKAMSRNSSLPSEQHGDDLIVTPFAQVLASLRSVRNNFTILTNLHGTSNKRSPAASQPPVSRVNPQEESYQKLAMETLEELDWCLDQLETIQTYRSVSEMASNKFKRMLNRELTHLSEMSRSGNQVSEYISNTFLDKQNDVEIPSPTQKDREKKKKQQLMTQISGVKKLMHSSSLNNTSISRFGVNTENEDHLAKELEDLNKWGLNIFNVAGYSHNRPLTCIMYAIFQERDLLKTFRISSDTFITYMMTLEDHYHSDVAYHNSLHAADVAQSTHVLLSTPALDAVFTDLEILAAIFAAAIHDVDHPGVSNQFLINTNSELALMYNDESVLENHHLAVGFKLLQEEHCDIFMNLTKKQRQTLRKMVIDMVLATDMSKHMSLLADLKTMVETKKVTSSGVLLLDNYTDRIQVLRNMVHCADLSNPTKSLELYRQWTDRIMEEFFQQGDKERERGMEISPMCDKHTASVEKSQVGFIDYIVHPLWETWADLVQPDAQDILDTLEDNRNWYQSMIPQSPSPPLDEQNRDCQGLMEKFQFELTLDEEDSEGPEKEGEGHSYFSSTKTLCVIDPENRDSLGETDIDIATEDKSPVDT
Procedure, shortened: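 Live HEK293 cells with a modified cyclic nucleotide-gated (CNG) channel report intracellular cAMP via membrane-potential dye fluorescence (ex 535/em 590 nm). Endogenous PDE-IV was targeted. Compounds were tested at up to 22.9 uM final; RO 20-1724 100 uM served as control.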

[7] = target: Cytochrome P450 2C19 (Homo sapiens) (UniProt P33261); assay: qHTS Assay for Inhibitors and Substrates of Cytochrome P450 2C19 (AID 899; active = well fitted curve in the direction sought with a large enough effect; an effect the other way counts as inactive or inconclusive; note: potency is the fitted concentration of half-maximal effect; nearly all actives have a fitted effect of over 60% in size); conditions: recombinant CYP2C19, luciferin-H EGE luminescence; series mostly up to 11.4 µM
Cytochrome P450 2C19 (Homo sapiens), sequence (P33261 whole entry, looked up): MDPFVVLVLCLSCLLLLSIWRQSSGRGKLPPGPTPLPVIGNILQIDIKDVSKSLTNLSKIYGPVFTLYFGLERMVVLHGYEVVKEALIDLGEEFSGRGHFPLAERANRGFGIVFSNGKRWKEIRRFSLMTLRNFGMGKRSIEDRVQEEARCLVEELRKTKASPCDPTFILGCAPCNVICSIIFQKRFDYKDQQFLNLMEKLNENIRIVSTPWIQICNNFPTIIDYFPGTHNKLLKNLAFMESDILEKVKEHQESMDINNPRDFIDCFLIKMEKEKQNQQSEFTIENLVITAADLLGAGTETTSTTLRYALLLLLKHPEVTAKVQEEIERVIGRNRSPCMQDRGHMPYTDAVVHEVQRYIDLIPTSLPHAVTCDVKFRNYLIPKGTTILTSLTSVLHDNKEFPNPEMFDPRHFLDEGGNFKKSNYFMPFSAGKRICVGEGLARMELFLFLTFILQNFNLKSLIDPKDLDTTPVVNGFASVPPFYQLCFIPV
Procedure, shortened: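 In 50mM KPO4, the reaction held 5nM enzyme and KM-level (10uM) Luciferin-H EGE; it ran 60 min at 37C after NADPH regeneration and a 10 min compound preincubation. Luminescence values were scaled to 57uM ketoconazole as complete inhibition.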

[8] = target: Cytochrome P450 3A4 (Homo sapiens) (UniProt P08684); assay: qHTS Assay for Activators of Cytochrome P450 3A4 (AID 885; active = well fitted curve in the direction sought with a large enough effect; an effect the other way counts as inactive or inconclusive; note: nearly all actives have a fitted effect of over 65% in size); conditions: recombinant CYP3A4, Luciferin-PPXE luminescence, 60 min; series mostly up to 11.4 µM
Cytochrome P450 3A4 (Homo sapiens), sequence (P08684 whole entry, looked up): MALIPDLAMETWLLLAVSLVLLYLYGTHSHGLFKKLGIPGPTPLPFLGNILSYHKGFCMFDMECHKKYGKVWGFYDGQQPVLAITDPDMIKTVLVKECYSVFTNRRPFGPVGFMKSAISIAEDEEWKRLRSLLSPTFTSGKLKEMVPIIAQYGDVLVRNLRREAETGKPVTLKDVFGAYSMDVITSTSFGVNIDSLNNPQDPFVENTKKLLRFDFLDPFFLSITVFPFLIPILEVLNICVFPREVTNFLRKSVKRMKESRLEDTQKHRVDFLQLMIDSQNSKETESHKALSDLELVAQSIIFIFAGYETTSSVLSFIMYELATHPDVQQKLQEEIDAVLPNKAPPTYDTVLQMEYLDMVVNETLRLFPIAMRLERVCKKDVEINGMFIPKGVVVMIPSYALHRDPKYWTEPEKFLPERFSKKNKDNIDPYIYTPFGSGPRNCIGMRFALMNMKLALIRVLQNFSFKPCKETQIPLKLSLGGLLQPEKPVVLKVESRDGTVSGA
Procedure, shortened: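 Quantitative HTS format: compounds preincubated with 20nM human CYP3A4 and Luciferin-PPXE substrate at KM, reaction started by NADPH regeneration, stopped after 60 min, luciferase luminescence read 20 min later.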

[9] = NFAT Signaling Pathway (AID 444); conditions: Jurkat NFAT-bla M1, carbachol, beta-lactamase ratio, 5 h; at 7.69 µM (top of the series) unless noted;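 note: carbachol stimulus at about its EC50 of 1 µM final; % is set by controls: 0 for no effect and ±100 for the full control effect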
Procedure, shortened: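 Jurkat cells carrying an NFAT-driven β-lactamase reporter and co-transfected muscarinic M1 receptor were treated with compound plus carbachol (1 uM final, an EC50 level) for 5 h at 37 °C. CCF4 loading followed for 1 h at RT; 460/530 nm ratio gave %activity.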

[10] = target: Mitogen-activated protein kinase 10 (Mus musculus) (UniProt Q61831); assay: JNK3 AlphaScreen Assay (AID 530); conditions: JNK3 lysate, c-Jun phosphorylation; series mostly up to 11.4 µM;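 note: kinase came from lysate of stimulated human HepG2 cells; signal reports phosphorylation of biotinylated GST-cJun 1-79 at Ser73 with 10 µM ATP; % is set by controls: 0 for no effect and ±100 for the full control effect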
Procedure, shortened: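 Inhibitors reduce antibody binding to phosphorylated biotin-cJun, lowering AlphaScreen luminescence. Lysates from HepG2 cells pre-activated by IL-1beta plus TNF-alpha supplied JNK3; compounds were titrated.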

[11] = target: Cytochrome P450 2D6 (Homo sapiens) (UniProt P10635); assay: qHTS Assay for Inhibitors and Substrates of Cytochrome P450 2D6 (AID 891; active = well fitted curve in the direction sought with a large enough effect; an effect the other way counts as inactive or inconclusive; note: potency is the fitted concentration of half-maximal effect; nearly all actives have a fitted effect of over 60% in size); conditions: recombinant CYP2D6, luciferin-ME EGE luminescence; series mostly up to 11.4 µM
Cytochrome P450 2D6 (Homo sapiens), sequence (P10635 whole entry, looked up): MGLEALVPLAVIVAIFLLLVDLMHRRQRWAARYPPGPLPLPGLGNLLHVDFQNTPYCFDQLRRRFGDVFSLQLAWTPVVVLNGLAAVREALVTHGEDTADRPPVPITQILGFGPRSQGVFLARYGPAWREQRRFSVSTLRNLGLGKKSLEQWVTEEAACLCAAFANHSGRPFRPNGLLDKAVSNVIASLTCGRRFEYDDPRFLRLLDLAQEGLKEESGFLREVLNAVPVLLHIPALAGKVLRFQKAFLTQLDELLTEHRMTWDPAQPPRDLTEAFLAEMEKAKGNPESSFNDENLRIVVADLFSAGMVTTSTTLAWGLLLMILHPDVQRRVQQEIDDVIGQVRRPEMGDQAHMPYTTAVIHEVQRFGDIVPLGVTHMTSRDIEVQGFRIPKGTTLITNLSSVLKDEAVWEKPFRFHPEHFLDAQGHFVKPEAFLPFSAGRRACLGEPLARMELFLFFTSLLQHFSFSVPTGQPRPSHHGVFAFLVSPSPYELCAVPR
Procedure, shortened: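 Human CYP2D6 (5 nM) with 30 uM Luciferin-ME EGE (at Km) in 100 mM KPO4, compound preincubated 10 min, then NADPH regeneration system for 60 min at room temperature. Luciferin read by luminescence; normalized to 1.43 uM quinidine.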

Oc1c(C(O)(c2ccccc2)c2ccc3ccccc3c2O)ccc2ccccc12
inactive: Potency [1] > 11.4 µM | activity, negative = inhibition [3] -10.4% | Potency [4] > 46 µM | Potency [5] > 9.22 µM | Potency [6]
active: Potency [2] 1 µM | Potency [7] 0.794 µM

NS(=O)(=O)c1ccc(N=Nc2cc3ccccc3c(C(=O)O)c2O)cc1
inactive: Potency [1] > 11.4 µM | Potency [4] > 46 µM | Potency [5] > 9.22 µM | Potency [6] | Potency [8]
active: Potency [2] 1 µM

O=c1c(CCc2ccccc2)nc2cnc(Oc3ccccc3)nc2n1C[C@H]1CCCO1
inactive: Potency [1] > 11.4 µM | activity change, negative = inhibition [9] -10.8% | activity, negative = inhibition [3] -18.9% | Potency [4] > 9.22 µM | Potency [5] > 46 µM | Potency [6] | Potency [8]

O=C(O)c1c(-c2nccc3ccccc23)[nH]c(-c2ccccc2)c1S(=O)(=O)O
inactive: Potency [1] > 11.4 µM | activity change, negative = inhibition [9] 12% | activity, negative = inhibition [3] -1.38% | Potency [4] > 46 µM | Potency [5] > 9.22 µM | Potency [10] | Potency [6]

CN1CCN(c2ncc3nc(-c4ccc(Cl)cc4)c(=O)n(C4CC4)c3n2)CC1
inactive: Potency [1] > 11.4 µM | Potency [4] > 9.22 µM | Potency [5] > 46 µM | Potency [10] | Potency [6]
active: Potency [2] 15.8 µM

Nc1ccc(N=Nc2ccc(-c3ccc(O)cc3)cc2)c2ccc(S(=O)(=O)O)cc12
inactive: Potency [1] > 11.4 µM | activity change, negative = inhibition [2] -17.8% [at 2.29 µM] | Potency [4] > 46 µM | Potency [5] > 9.22 µM | Potency [6]

CCNc1ncc2nc(CCc3ccccc3)c(=O)n(-c3ccc(OC)cc3)c2n1
active: Potency [11] 0.251 µM
inactive: Potency [1] > 11.4 µM | activity change, negative = inhibition [9] -12.3% | activity, negative = inhibition [3] -3.89% | Potency [4] > 9.22 µM | Potency [5] > 46 µM | Potency [10] | Potency [8]

OCCN[C@@H]1c2cc(Cl)ccc2-c2c(Cl)cc(Cl)cc21
inactive: Potency [1] > 11.4 µM | activity change, negative = inhibition [9] -8.6% | activity, negative = inhibition [3] 4.1% | Potency [4] > 46 µM | Potency [5] > 9.22 µM | Potency [10] | Potency [6]

O=C1C(Cl)=C(Nc2ccc(S(=O)(=O)Nc3ccccn3)cc2)C(=O)c2ccccc21
active: Potency [2] 3.16 µM | Potency [11] 3.16 µM | Potency [7] 0.794 µM
inactive: Potency [1] > 11.4 µM | Potency [4] > 46 µM | Potency [5] > 9.22 µM | Potency [10] | Potency [6]

N#CCCn1c(=O)c(-c2ccc(F)cc2)nc2cnc(Oc3ccccc3)nc21
inactive: Potency [1] > 11.4 µM | activity change, negative = inhibition [9] -6.96% | activity, negative = inhibition [3] -5.37% | Potency [4] > 9.22 µM | Potency [5] > 46 µM | Potency [10] | Potency [6]

Cc1cccc(CNc2nc(-c3cccnc3)nc3ccccc23)c1
inactive: Potency [1] > 11.4 µM | Potency [5] > 46 µM | Potency [10] | Potency [8]
active: Potency [2] 0.631 µM

C[C@H]1CC(C)(C)C[C@@](OCCN2CCCCC2)(c2ccccc2)C1
inactive: Potency [1] > 11.4 µM | Potency [2] | activity, negative = inhibition [3] 7.87% | Potency [4] > 46 µM | Potency [5] > 9.22 µM | Potency [10] | Potency [8]
active: Potency [11] 0.631 µM

CN(Cc1ccccc1)Cn1ccnc1
active: Potency [11] 0.794 µM | Potency [7] 2 µM
inactive: Potency [1] > 11.4 µM | activity change, negative = inhibition [9] -1.18% | activity, negative = inhibition [3] 10.2% | Potency [4] > 46 µM | Potency [5] > 9.22 µM | Potency [10] | Potency [6] | Potency [8]

Cc1c(O)c(Br)c(C)c(O)c1Br (tested in a mixture with another compound)
inactive: Potency [1] > 11.4 µM | Potency [4] > 46 µM | Potency [5] > 9.22 µM | Potency [10] | Potency [6]
active: activity change, negative = inhibition [9] -77.8%

Cc1cccc(Cl)c1NC[C@H](O)CN1CCN(C)CC1
inactive: Potency [1] > 11.4 µM | activity change, negative = inhibition [9] -10.1% | activity, negative = inhibition [3] 6.35% | Potency [4] > 46 µM | Potency [5] > 9.22 µM | Potency [10] | Potency [6]

O=c1c(-c2ccc(F)cc2)nc2cnc(Oc3ccccc3)nc2n1C[C@H]1CCCO1
inactive: Potency [1] > 11.4 µM | activity change, negative = inhibition [9] -2.24% | activity, negative = inhibition [3] -12.2% | Potency [4] > 9.22 µM | Potency [5] > 46 µM | Potency [6]

O=c1c(-c2ccccc2)nc2cnc(N3CCNCC3)nc2n1Cc1ccc(F)cc1
inactive: Potency [1] > 11.4 µM | Potency [4] > 9.22 µM | Potency [5] > 46 µM | Potency [6] | Potency [8]
active: Potency [2] 20 µM

OC[C@H](S)CS
inactive: Potency [1] > 11.4 µM | activity, negative = inhibition [3] 5.31% | Potency [4] > 46 µM | Potency [5] > 9.22 µM | Potency [10] | Potency [6]

CCC1=C(C[C@H]2NCCc3ccccc32)C[C@@H]2c3cc(OC)c(OC)cc3CCN2C1
inactive: Potency [1] > 11.4 µM | Potency [2] | activity, negative = inhibition [3] -23.5% | Potency [5] > 9.22 µM | Potency [10] | Potency [6]

Source: PubChem BioAssay (NCATS)
